PubChem BioAssay (NCATS)
Records with an inconclusive call do not appear. Active and inactive are the calls of the source. Calls come from the whole dose curve; as a rule, active = well fitted curve in the direction sought with a large enough effect; inconclusive = small, poorly fitted or top-dose-only effect, or another doubt; inactive = no such curve, though single readings can be large; an effect the other way counts as inactive or inconclusive.

Assays:
[1] = Quantitative High-Throughput drug screen in 47 multiple myeloma cell lines against the NCATS MIPE library collection: INA6_PLB cell viability assay (AID 1918965; note: nearly all actives have a fitted effect of over 55% in size)
Method in brief: (§1)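 Myeloma cell lines, 500 cells per well, exposed to MIPE 4.0 library compounds for 48 h at 37C, 5% CO2. Viability from ATP by CellTiter-Glo luminescence; normalised to DMSO (100%) and media-only (0%) wells.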

[2] = Quantitative High-Throughput drug screen in 47 multiple myeloma cell lines against the NCATS MIPE library collection: JJN3_DSMZ cell viability assay (AID 1918966; note: nearly all actives have a fitted effect of over 50% in size)
Method in brief: as §1

[3] = Quantitative High-Throughput drug screen in 47 multiple myeloma cell lines against the NCATS MIPE library collection: H1112_PLB cell viability assay (AID 1918967; note: nearly all actives have a fitted effect of over 30% in size)
Method in brief: as §1

[4] = Quantitative High-Throughput drug screen in 47 multiple myeloma cell lines against the NCATS MIPE library collection: Karpas25_ECACC cell viability assay (AID 1918968; note: nearly all actives have a fitted effect of over 35% in size)
Method in brief: as §1

[5] = Quantitative High-Throughput drug screen in 47 multiple myeloma cell lines against the NCATS MIPE library collection: KMS12BM_JCRB cell viability assay (AID 1918971); note: nearly all actives have a fitted effect of over 35% in size
Method in brief: (§2)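 Myeloma cells (500 per well) were exposed to MIPE 4.0 compounds by pin transfer and incubated 48 hours at 37C, 5% CO2. Viability was read as ATP by CellTiter-Glo luminescence, normalised to DMSO (100%) and media-only (0%) wells.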

[6] = Quantitative High-Throughput drug screen in 47 multiple myeloma cell lines against the NCATS MIPE library collection: KMS12PE_JCRB cell viability assay (AID 1918972); note: nearly all actives have a fitted effect of over 30% in size
Method in brief: as §1

[7] = Quantitative High-Throughput drug screen in 47 multiple myeloma cell lines against the NCATS MIPE library collection: KMS26_JCRB cell viability assay (AID 1918975); note: nearly all actives have a fitted effect of over 45% in size
Method in brief: as §2

[8] = Quantitative High-Throughput drug screen in 47 multiple myeloma cell lines against the NCATS MIPE library collection: MMM1_PLB cell viability assay (AID 1918976); note: nearly all actives have a fitted effect of over 35% in size
Method in brief: (§3)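 500 cells/well per myeloma line exposed to pinned MIPE 4.0 compounds for 48 h at 37 °C, 5% CO2. Viability read as ATP by CellTiter-Glo luminescence, normalised to DMSO-only (100%) and media-only (0%) wells.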

[9] = Quantitative High-Throughput drug screen in 47 multiple myeloma cell lines against the NCATS MIPE library collection: MOLP8_DSMZ cell viability assay (AID 1918977); note: nearly all actives have a fitted effect of over 45% in size
Method in brief: as §3

[10] = Quantitative High-Throughput drug screen in 47 multiple myeloma cell lines against the NCATS MIPE library collection: NCIH929_DSMZ cell viability assay (AID 1918978); note: nearly all actives have a fitted effect of over 35% in size
Method in brief: as §3

[11] = Quantitative High-Throughput drug screen in 47 multiple myeloma cell lines against the NCATS MIPE library collection: MM1S_ATCC cell viability assay (AID 1918980); note: nearly all actives have a fitted effect of over 45% in size
Method in brief: as §3

[12] = Quantitative High-Throughput drug screen in 47 multiple myeloma cell lines against the NCATS MIPE library collection: MM1R_ATCC cell viability assay (AID 1918981); note: nearly all actives have a fitted effect of over 35% in size
Method in brief: as §3

[13] = Quantitative High-Throughput drug screen in 47 multiple myeloma cell lines against the NCATS MIPE library collection: KMS28PE_JCRB cell viability assay (AID 1918983); note: nearly all actives have a fitted effect of over 35% in size
Method in brief: as §3

[14] = Quantitative High-Throughput drug screen in 47 multiple myeloma cell lines against the NCATS MIPE library collection: KMS34_JCRB cell viability assay (AID 1918985); note: nearly all actives have a fitted effect of over 40% in size
Method in brief: as §3

[15] = Quantitative High-Throughput drug screen in 47 multiple myeloma cell lines against the NCATS MIPE library collection: KMS20_JCRB cell viability assay (AID 1918973); note: nearly all actives have a fitted effect of over 45% in size
Method in brief: as §1

[16] = Quantitative High-Throughput drug screen in 47 multiple myeloma cell lines against the NCATS MIPE library collection: KMS21BM_JCRB cell viability assay (AID 1918974); conditions: ATP luminescence, 48 h; viability: at 45.8 µM (top of the series)
Method in brief: as §1

[17] = Quantitative High-Throughput drug screen in 47 multiple myeloma cell lines against the NCATS MIPE library collection: OCIMY1_PLB cell viability assay (AID 1918979); note: nearly all actives have a fitted effect of over 35% in size
Method in brief: as §3

[18] = Quantitative High-Throughput drug screen in 47 multiple myeloma cell lines against the NCATS MIPE library collection: LP1_DSMZ cell viability assay (AID 1918982); note: nearly all actives have a fitted effect of over 35% in size
Method in brief: as §3

[19] = Quantitative High-Throughput drug screen in 47 multiple myeloma cell lines against the NCATS MIPE library collection: L363_DSMZ cell viability assay (AID 1918984); note: nearly all actives have a fitted effect of over 40% in size
Method in brief: as §3

Measured: Potency
Potency is the fitted concentration of half-maximal effect.

N#Cc1ccc(COC[C@H]2O[C@@H](n3c(NCc4ccc(Cl)c(Cl)c4)nc4c(N)ncnc43)[C@@H](O)[C@@H]2O)cc1
active: [1] 7.43 µM | [2] 0.469 µM | [3] 7.43 µM | [4] 23.5 µM | [5] 5.9 µM | [6] 3.72 µM | [7] 2.35 µM | [8] 4.69 µM | [9] 16.6 µM | [10] 20.9 µM | [11] 18.7 µM | [12] 3.72 µM | [13] 5.9 µM | [14] 16.6 µM

c1cncc(CN2CCC(n3ncc4c(N5CCOCC5)nc(-c5ccc6[nH]ccc6c5)nc43)CC2)c1
active: [1] 5.9 µM | [2] 5.9 µM | [3] 13.2 µM | [4] 2.35 µM | [5] 13.2 µM | [15] 1.18 µM | [7] 4.69 µM | [8] 7.43 µM | [9] 2.96 µM | [10] 0.332 µM | [17] 16.6 µM | [11] 5.9 µM | [12] 5.9 µM | [13] 6.62 µM | [14] 5.9 µM
inactive: [16]

CCOc1cc2c(c(F)c1OCC)C(=N)N(CC(=O)c1cc(N3CCOCC3)c(OC)c(C(C)(C)C)c1)C2
active: [1] 11.8 µM | [2] 18.7 µM | [3] 11.8 µM | [4] 9.35 µM | [5] 18.7 µM | [15] 9.35 µM | [7] 18.7 µM | [10] 14.8 µM | [17] 20.9 µM | [11] 14.8 µM | [12] 20.9 µM | [13] 20.9 µM | [14] 23.5 µM

CCCCCCCCc1ccc(CCC(N)(CO)CO)cc1
active: [1] 8.33 µM | [2] 18.7 µM | [3] 18.7 µM | [4] 5.9 µM | [5] 14.8 µM | [6] 7.43 µM | [15] 3.72 µM | [7] 16.6 µM | [8] 13.2 µM | [9] 14.8 µM | [10] 7.43 µM | [17] 23.5 µM | [11] 7.43 µM | [12] 9.35 µM | [18] 13.2 µM | [13] 18.7 µM | [19] 4.18 µM | [14] 14.8 µM

CC(=O)SCC(Cc1ccccc1)C(=O)NCC(=O)OCc1ccccc1 (stereo unspecified)
active: [1] 0.935 µM | [2] 5.9 µM | [3] 1.66 µM | [4] 1.05 µM | [5] 2.35 µM | [6] 1.66 µM | [7] 18.7 µM | [8] 7.43 µM | [11] 0.59 µM | [12] 3.72 µM | [13] 7.43 µM | [19] 5.9 µM | [14] 2.35 µM

Cc1cnc(Nc2ccc(CN3CCOCC3)cc2)nc1Nc1cccc(S(=O)(=O)NC(C)(C)C)c1
active: [1] 0.372 µM | [2] 6.62 µM | [3] 3.32 µM | [4] 1.32 µM | [5] 3.32 µM | [15] 2.64 µM | [7] 13.2 µM | [8] 10.5 µM | [9] 2.09 µM | [10] 1.66 µM | [11] 5.9 µM | [12] 4.69 µM | [18] 5.9 µM | [13] 9.35 µM | [14] 2.35 µM

COc1cc(C)c(Sc2cnc(NC(=O)c3ccc(CNC(C)C(C)(C)C)cc3)s2)cc1C(=O)N1CCN(C(C)=O)CC1 (stereo unspecified)
active: [1] 14.8 µM | [2] 10.5 µM | [3] 5.9 µM | [4] 4.69 µM | [5] 16.6 µM | [6] 5.26 µM | [15] 3.72 µM | [7] 16.6 µM | [8] 7.43 µM | [9] 8.33 µM | [10] 3.32 µM | [17] 14.8 µM | [11] 4.18 µM | [12] 5.9 µM | [18] 16.6 µM | [13] 9.35 µM | [19] 2.96 µM | [14] 14.8 µM

NC(=O)N1CCC(CC(=O)N2CCC([C@H]3c4ncc(Br)cc4CCc4cc(Cl)cc(Br)c43)CC2)CC1
active: [1] 7.43 µM | [2] 16.6 µM | [3] 10.5 µM | [4] 14.8 µM | [5] 18.7 µM | [6] 11.8 µM | [16] 13.2 µM | [7] 20.9 µM | [8] 16.6 µM | [17] 20.9 µM | [11] 16.6 µM | [12] 20.9 µM | [13] 18.7 µM | [19] 4.18 µM | [14] 20.9 µM

CN1CCc2c(c3ccccc3n2Cc2ccc(C(=O)NO)cc2)C1
active: [1] 4.69 µM | [2] 18.7 µM | [3] 16.6 µM | [5] 16.6 µM | [7] 20.9 µM | [10] 10.5 µM | [11] 16.6 µM | [12] 16.6 µM | [13] 18.7 µM | [14] 16.6 µM

N#Cc1c(C2CCNCC2)cc(-c2c(O)cccc2OCC2CC2)nc1N
active: [1] 16.6 µM | [2] 18.7 µM | [4] 18.7 µM | [5] 14.8 µM | [6] 20.9 µM | [15] 23.5 µM | [16] 16.6 µM | [7] 18.7 µM | [8] 18.7 µM | [9] 14.8 µM | [10] 20.9 µM | [11] 16.6 µM | [12] 20.9 µM | [13] 26.4 µM

COc1cc2c(cc1OC)[C@@H]1C(=O)c3ccc4c(c3O[C@@H]1CO2)C=CC(C)(C)O4
active: [1] 0.001 µM | [2] 9.35 µM | [3] 0.0296 µM | [5] 0.418 µM | [6] 0.372 µM | [16] 0.0662 µM | [7] 9.35 µM | [8] 0.0187 µM | [9] 11.8 µM | [10] 0.662 µM | [11] 2.96 µM | [18] 0.0296 µM | [13] 0.418 µM | [19] 0.0264 µM | [14] 23.5 µM
